From the supplement of paper PMC6555819

How the values were obtained:
Assay in all cases: PBM binding z-score (relative to random genomic background probes); higher = stronger binding; sequences stand for … in GC…GCGATTGACAGCGTAGAATGAAGG
[1] = system: FXR:RXRa (NR concentration 270 nM, RXRa partner concentration 90 nM)
Summary of the method: (§1)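 Custom Agilent 4×180K protein-binding microarrays carried double-stranded probes, each with a 34-nt variable region. These regions held direct-repeat seeds, single-nucleotide variants, half-site ablations and random human genomic background sequences. Ligand-free nuclear receptor dimers were incubated on the arrays for 1 h, antibodies against each partner (one per run) detected binding, and scanned fluorescence was regression-normalized. Binding z-scores take the random background probes as reference.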

[2] = system: LXRa:RXRa (NR concentration 270 nM, RXRa partner concentration 90 nM)
Summary of the method: as §1

[3] = system: LXRa homodimer (NR concentration 270 nM)
Summary of the method: as §1

[4] = system: LXRb:RXRa (NR concentration 270 nM, RXRa partner concentration 90 nM)
Summary of the method: as §1

[5] = system: LXRb homodimer (NR concentration 270 nM)
Summary of the method: as §1

[6] = system: PPARa:RXRa (NR concentration 270 nM, RXRa partner concentration 90 nM)
Summary of the method: as §1

[7] = system: PPARg:RXRa (NR concentration 180 nM, RXRa partner concentration 90 nM)
Summary of the method: as §1

[8] = system: PPARg:RXRa 270nM:90nM, anti-RXR (NR concentration 270 nM, RXRa partner concentration 90 nM)
Summary of the method: as §1

[9] = system: PPARg:RXRa 30nM:10nM, anti-RXR (NR concentration 30 nM, RXRa partner concentration 10 nM)
Summary of the method: as §1

[10] = system: PPARg:RXRa 90nM:30nM, anti-RXR (NR concentration 90 nM, RXRa partner concentration 30 nM)
Summary of the method: as §1

Sequence | PBM binding z-score [1] | PBM binding z-score [2] | PBM binding z-score [3] | PBM binding z-score [4] | PBM binding z-score [5] | PBM binding z-score [6] | PBM binding z-score [7] | PBM binding z-score [8] | PBM binding z-score [9] | PBM binding z-score [10]
GCGACTGGGGCATCAGCAGGTTACCCTAACTTAA | -0.187 | -0.0714 | -0.26 | 0.646 | -1.16 | 1.32 | 0.617 | 0.949 | -0.87 | 0.118
ACCGAAAGGTCGACGAGGTGAGTATACACCGTTT | 4.37 | 3.09 | 0.178 | 2.83 | -0.0188 | 4.42 | 2.71 | 3.21 | 0.781 | 2.02
CTCGAAAGGTCGGTTGACGTGAGTATACGGATAA | 1.71 | 1.46 | 0.0257 | 1.44 | 0.0927 | 2.2 | 0.565 | 0.822 | 0.194 | 0.528
TAGCCTAGGTCACTCAGGGGCCAGTATAGAAAGC | 3.32 | 2.18 | -0.258 | 2 | -0.123 | 3.18 | 2.64 | 2.29 | 0.26 | 1.24
GCTATTAGTTGAATGGGCAACCGAATGATTCTCG | -0.277 | -0.309 | -0.219 | -0.351 | -0.317 | -0.737 | 0.129 | -0.166 | -0.146 | 0.0794
CATCCAGGGTCAGCTAGGCCAGAGTAGGGACGGC | 4.57 | 3.12 | -0.152 | 2.1 | 0.239 | 4.34 | 2.97 | 3.3 | 0.549 | 1.89
TAGCCTAGGTCATTGGGCCAGTGTAGTACGCATC | 4.3 | 3.42 | 0.864 | 2.46 | 0.102 | 3.86 | 3.6 | 3.76 | 0.587 | 2.41
TCTAGTTGGTCAAAGGTCGCACACTCGAAATGCG | 2.96 | 2.82 | 0.642 | 2.92 | 0.553 | 5.33 | 10.3 | 9.2 | 10.5 | 10.8
GTACCAAGGTGAATAGGTCGCTGATGAGTAGGCG | 0.713 | 0.531 | -0.254 | 0.0295 | -0.695 | 1.95 | 1.48 | 1.74 | 0.17 | 1.14
GCTCTGAGGACAAGGTCAGAGCTTTGTCCGTAGA | 1.69 | 1.56 | -0.176 | 1.45 | -0.782 | 2.3 | 1.02 | 2.06 | 0.095 | 1.22
GCAGACAGGTGAAACGCAGGTAACTAAGGGTGGC | -0.237 | 0.0308 | -0.755 | -0.289 | -0.873 | 0.88 | 0.651 | -0.421 | -0.539 | -0.453
GGAACGAGGGCATTGGAGTTGATAGCATGGCGAT | 0.624 | 1.25 | -0.304 | -0.0971 | -0.75 | 1.36 | 0.831 | 0.611 | -0.313 | -0.0775
ACCTCTAGGTAACAAGTTCAGTGAAAGAGAGGAC | 0.245 | 0.295 | 0.188 | 0.426 | -0.0173 | 1.02 | 1.18 | 1.5 | 0.452 | 1.29
ACAGACAGGTGAGAGAAGGTAACTCAGCTGGACG | 0.34 | -0.0792 | -0.413 | -0.366 | -0.81 | 0.165 | 0.832 | -0.247 | 0.0838 | 0.154
GCTTGTAGATCAAGGTTAAGAACGACTAAGCTAA | 0.0945 | 0.622 | -0.347 | 0.349 | -0.704 | 1.59 | 1.12 | 2.18 | 0.429 | 1.44
AGAACCAGGGCACGCTGAGTTGATAGCAGAGTAG | -0.172 | 0.136 | -0.611 | -0.397 | -1.03 | 1.29 | 1.55 | 1.19 | -0.116 | 0.466
CGTCAAAGTTCAACTAAGGTAAAGTAAAGCACGC | 6.88 | 6.38 | 3.13 | 4.16 | 2.1 | 5.3 | 4.8 | 5.57 | 2.59 | 4.36
ATACCAAGGTGATCGGGAGGTCGTTGATACTAAC | 1.36 | 0.921 | 0.848 | 1.34 | 0.329 | 1.55 | 0.591 | 0.404 | 0.193 | 0.12
CGAACTAGGTCAGGACAGGACAGTGAAGGATGAT | 1.85 | 0.936 | -0.238 | 0.443 | -0.587 | 3.13 | 5.98 | 5.1 | 2.35 | 4.11
CGTCAAACTTCAAGGTAACGTAACAGAAAGCAGC | 0.471 | 0.1 | 0.0122 | 0.289 | 0.209 | 0.32 | 0.645 | 0.119 | 0.337 | 0.21
GCGACTGGGGCATAGCAGGTTACCATAAGGTTGG | 0.397 | 0.135 | -0.575 | 0.25 | -0.915 | 1.2 | 1.02 | 0.684 | -0.371 | 0.318
CCTTACGGGTCACGAGGTTATAGCGCGACGAGCG | 7 | 4.91 | 0.435 | 3.79 | -0.01 | 6.01 | 7.42 | 6.71 | 3.03 | 5.28
GCATATAGGTAATCCAAGGTGAAAGTCCGATTGT | 2.37 | 2.66 | 0.0628 | 0.738 | -0.267 | 1.76 | 1.15 | 1.24 | 0.358 | 0.949
CTACCAAGGTGAACAAGGTGGTTGATTACTATTC | 0.298 | 0.0424 | -0.231 | 0.391 | -0.589 | 1.21 | 0.492 | 0.416 | -0.231 | 0.026

Sequence | PBM binding z-score [1] | PBM binding z-score [2] | PBM binding z-score [3] | PBM binding z-score [4] | PBM binding z-score [5] | PBM binding z-score [6] | PBM binding z-score [7] | PBM binding z-score [8] | PBM binding z-score [9] | PBM binding z-score [10]
AGTCAAAGTTTACTAGGTAACGTAAGATTCAGCT | -0.0676 | 0.666 | 0.138 | 0.287 | 0.0239 | 2.28 | 3.46 | 3.72 | 1.13 | 2.53
ATGTGTAGGTTAAGGGTCATTCAGGTTGGTTCGC | 5.28 | 4.85 | 3.49 | 4.71 | 2.56 | 5.72 | 9.4 | 8.54 | 9.74 | 9.9
TCGAGTAGGTTAGGGCCATTCAGAATGGCGTCGA | 0.218 | -0.0329 | -0.658 | -0.207 | -1.05 | 0.58 | 0.0561 | 0.722 | 0.497 | 0.65
CCGATTAGGTTATGGGGCATTCAGGCAACGGTGA | 0.472 | 0.574 | -0.0892 | 0.58 | -0.609 | 1.58 | 2.14 | 3.35 | 1.63 | 2.83
GTACCAAGGTGAATAGGTCGTTGACGAGTAGGCG | 1.08 | 0.711 | -0.12 | 0.495 | -0.439 | 2.45 | 1.58 | 1.84 | 0.445 | 1.35
GCGACTGGGGCAAAGCGGGTTACCATAAGGTTGG | 0.373 | -0.0696 | -0.512 | 0.27 | -0.709 | 1.42 | 1.15 | 1.47 | -0.245 | 0.845
CGAACTAGGTCAAGGACATTGAATCTCCGCACGC | 3.45 | 2.4 | 0.44 | 1.68 | 0.0209 | 4.43 | 7.54 | 6.28 | 4.19 | 6
GTACCAAGGTGAATAGATCGTTGATGAGTAGGCG | 0.377 | 0.133 | -0.179 | -0.113 | -0.522 | 0.852 | 0.853 | 0.705 | 0.296 | 0.417
TCTGGTAGATCAATAGAGGTTAAGAAAGTGCGCT | 0.764 | 3.4 | 0.62 | 1.81 | -0.161 | 1.62 | -0.137 | 1.4 | 2.44 | 1.78
GATACAGGGTCAGCTAGAGGCCTGAGTATGGAAA | 4.07 | 2.14 | -0.546 | 1.75 | -0.639 | 4.25 | 3.02 | 2.86 | 0.545 | 1.56
GCTGCTAGGTCAACTGATGGTCAGCTCAAGCTCG | 4.04 | 3.02 | 0.195 | 2.03 | 0.0529 | 3.43 | 2.32 | 2.98 | 0.574 | 1.74
TATACAGGGTGAAAGGCCAGAGTACGAATGTCGA | 0.996 | 0.959 | -0.157 | 1.08 | 0.982 | 3.14 | 5.05 | 5.48 | 4.23 | 5.46
TCTAGCAGGCAAGAGGGTCACTCAAGAGGTACGG | 0.555 | 0.86 | -0.678 | 1.18 | -1.24 | 2.25 | 1.01 | 1.76 | 1.7 | 1.82
TATACAGGGTCAAAGGCCAGACTACGAATGTCGA | 7.5 | 6.15 | 2.32 | 4.84 | 2.22 | 6.39 | 8.41 | 7.38 | 5.4 | 7.02
CCTAGCAGGCCAATCTGGGCCACTCAAGGCTTGA | -0.284 | -0.644 | -0.799 | -1.18 | -1.02 | 0.492 | -0.0153 | -0.364 | -1.32 | -1.08
CCTTACGGGTGACGAGGTTATAGCACGACGAGCG | 0.791 | 0.766 | -0.00764 | 0.572 | -0.569 | 2.24 | 1.89 | 1.82 | -0.0114 | 1.22
ATATGTAGGTTACATCCGGGCCATTCAGGCTATG | 0.546 | 2.67 | 0.422 | 1.05 | 0.287 | 3.13 | 5.08 | 4.09 | 1.51 | 3.05
ACTTACGGGTCAACGAGGTTATCGCACGCGTATA | 7.3 | 5.42 | 1.07 | 4.36 | 1.13 | 5.83 | 5.87 | 5.69 | 2.32 | 4.5
TTGAGTAGGTTAGGGGCATTCAGAATGGCGTCGA | 0.794 | 0.55 | 0.331 | 1.42 | 1.36 | 1.84 | 1.34 | 2.8 | 1.58 | 2.25
TCAGACAGGTGAAGTTAACTCAGGTACGCAGTCG | 0.865 | 0.967 | 0.0333 | 0.725 | -0.0783 | 1.17 | 0.534 | 2.18 | 3.93 | 2.75
CATACAGGGTCAGCTAGGCAAGAGTAGGGACGGC | 4.09 | 2.76 | -0.331 | 1.96 | 0.0161 | 4.34 | 3.37 | 3.02 | 0.458 | 1.77
ATCACTAGGTAAAGTTCAGTGAAAGATCGATAGA | 0.984 | 1.7 | 1.43 | 1.17 | 0.688 | 2.22 | 2.59 | 3.38 | 1.45 | 2.7
GCGACTGGGGCAAACCAGGTTACCATAAGGTTGG | 0.393 | 0.174 | -0.329 | 0.0865 | -0.736 | 1.37 | 1.43 | 1.51 | -0.386 | 0.602
CAAACTAGGTCTCCGGAAGGTCAAAGTCCGCATG | 2.65 | 3.15 | 2.79 | 3.25 | 0.445 | 3.75 | 2.85 | 3.29 | 0.811 | 2.34
